Source: ChEMBL document CHEMBL1961873, “Compounds: GSK PKIS; Assays: Nanosyn kinase panel” (2012)

Key:
[1] = target: Serine/threonine-protein kinase PAK 6 (Homo sapiens) (UniProt Q9NQU5); conditions: at 1 µM;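 also: values are mean percent inhibition of PAK6 kinase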
[2] = tested on: Tyrosine-protein kinase ABL1 (Homo sapiens), P00519 [E255K]; conditions: at 0.1 µM
[3] = tested on: Tyrosine-protein kinase ABL1 (Homo sapiens), P00519 [E255K]; conditions: at 1 µM
[4] = tested on: Tyrosine-protein kinase ABL1 (Homo sapiens), P00519 [H396P]; conditions: at 0.1 µM
[5] = tested on: Tyrosine-protein kinase ABL1 (Homo sapiens), P00519 [H396P]; conditions: at 1 µM
[6] = tested on: Tyrosine-protein kinase ABL1 (Homo sapiens), P00519 [M351T]; conditions: at 0.1 µM
[7] = tested on: Tyrosine-protein kinase ABL1 (Homo sapiens), P00519 [M351T]; conditions: at 1 µM
[8] = tested on: Tyrosine-protein kinase ABL1 (Homo sapiens), P00519 [Q252H]; conditions: at 0.1 µM
[9] = tested on: Tyrosine-protein kinase ABL1 (Homo sapiens), P00519 [Q252H]; conditions: at 1 µM
[10] = tested on: Tyrosine-protein kinase ABL1 (Homo sapiens), P00519 [T315I]; conditions: at 0.1 µM
[11] = tested on: Tyrosine-protein kinase ABL1 (Homo sapiens), P00519 [T315I]; conditions: at 1 µM
[12] = tested on: Tyrosine-protein kinase ABL1 (Homo sapiens), P00519 [Y253F]; conditions: at 0.1 µM
[13] = tested on: Tyrosine-protein kinase ABL1 (Homo sapiens), P00519 [Y253F]; conditions: at 1 µM
[14] = target: Tyrosine-protein kinase ABL1 (Homo sapiens) (UniProt P00519); conditions: at 0.1 µM
[15] = target: Tyrosine-protein kinase ABL1 (Homo sapiens) (UniProt P00519); conditions: at 1 µM
[16] = target: ALK tyrosine kinase receptor (Homo sapiens) (UniProt Q9UM73); conditions: at 0.1 µM
[17] = target: ALK tyrosine kinase receptor (Homo sapiens) (UniProt Q9UM73); conditions: at 1 µM
[18] = target: Tyrosine-protein kinase ABL2 (Homo sapiens) (UniProt P42684); conditions: at 0.1 µM
[19] = target: Tyrosine-protein kinase ABL2 (Homo sapiens) (UniProt P42684); conditions: at 1 µM
[20] = target: Tyrosine-protein kinase receptor UFO (Homo sapiens) (UniProt P30530); conditions: at 0.1 µM;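 also: values are mean percent inhibition of AXL from the GSK PKIS screen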
Sequence of Tyrosine-protein kinase receptor UFO (Homo sapiens) (P30530 whole entry): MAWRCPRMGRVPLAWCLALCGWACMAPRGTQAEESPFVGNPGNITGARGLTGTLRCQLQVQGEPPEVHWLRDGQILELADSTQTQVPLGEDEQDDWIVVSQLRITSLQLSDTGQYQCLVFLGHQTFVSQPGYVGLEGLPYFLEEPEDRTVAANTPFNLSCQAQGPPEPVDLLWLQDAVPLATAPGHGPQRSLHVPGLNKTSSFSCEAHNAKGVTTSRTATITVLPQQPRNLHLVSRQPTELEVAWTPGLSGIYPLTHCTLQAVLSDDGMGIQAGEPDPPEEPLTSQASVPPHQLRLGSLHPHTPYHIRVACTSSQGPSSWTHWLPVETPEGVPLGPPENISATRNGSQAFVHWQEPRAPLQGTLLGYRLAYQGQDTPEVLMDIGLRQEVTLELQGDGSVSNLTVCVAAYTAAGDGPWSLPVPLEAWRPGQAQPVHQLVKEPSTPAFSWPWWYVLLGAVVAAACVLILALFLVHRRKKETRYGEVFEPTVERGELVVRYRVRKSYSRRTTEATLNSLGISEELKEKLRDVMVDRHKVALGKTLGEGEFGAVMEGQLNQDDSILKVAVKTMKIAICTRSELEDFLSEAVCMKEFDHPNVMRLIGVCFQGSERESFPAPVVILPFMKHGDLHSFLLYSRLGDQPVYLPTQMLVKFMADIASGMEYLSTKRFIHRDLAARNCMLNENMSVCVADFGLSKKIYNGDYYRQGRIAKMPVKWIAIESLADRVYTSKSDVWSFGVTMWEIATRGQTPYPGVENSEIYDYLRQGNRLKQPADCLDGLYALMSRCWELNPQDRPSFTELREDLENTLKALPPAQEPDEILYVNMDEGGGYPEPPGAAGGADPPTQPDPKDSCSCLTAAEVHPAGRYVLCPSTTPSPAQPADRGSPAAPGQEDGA

Sequence of Tyrosine-protein kinase ABL2 (Homo sapiens) (P42684 whole entry): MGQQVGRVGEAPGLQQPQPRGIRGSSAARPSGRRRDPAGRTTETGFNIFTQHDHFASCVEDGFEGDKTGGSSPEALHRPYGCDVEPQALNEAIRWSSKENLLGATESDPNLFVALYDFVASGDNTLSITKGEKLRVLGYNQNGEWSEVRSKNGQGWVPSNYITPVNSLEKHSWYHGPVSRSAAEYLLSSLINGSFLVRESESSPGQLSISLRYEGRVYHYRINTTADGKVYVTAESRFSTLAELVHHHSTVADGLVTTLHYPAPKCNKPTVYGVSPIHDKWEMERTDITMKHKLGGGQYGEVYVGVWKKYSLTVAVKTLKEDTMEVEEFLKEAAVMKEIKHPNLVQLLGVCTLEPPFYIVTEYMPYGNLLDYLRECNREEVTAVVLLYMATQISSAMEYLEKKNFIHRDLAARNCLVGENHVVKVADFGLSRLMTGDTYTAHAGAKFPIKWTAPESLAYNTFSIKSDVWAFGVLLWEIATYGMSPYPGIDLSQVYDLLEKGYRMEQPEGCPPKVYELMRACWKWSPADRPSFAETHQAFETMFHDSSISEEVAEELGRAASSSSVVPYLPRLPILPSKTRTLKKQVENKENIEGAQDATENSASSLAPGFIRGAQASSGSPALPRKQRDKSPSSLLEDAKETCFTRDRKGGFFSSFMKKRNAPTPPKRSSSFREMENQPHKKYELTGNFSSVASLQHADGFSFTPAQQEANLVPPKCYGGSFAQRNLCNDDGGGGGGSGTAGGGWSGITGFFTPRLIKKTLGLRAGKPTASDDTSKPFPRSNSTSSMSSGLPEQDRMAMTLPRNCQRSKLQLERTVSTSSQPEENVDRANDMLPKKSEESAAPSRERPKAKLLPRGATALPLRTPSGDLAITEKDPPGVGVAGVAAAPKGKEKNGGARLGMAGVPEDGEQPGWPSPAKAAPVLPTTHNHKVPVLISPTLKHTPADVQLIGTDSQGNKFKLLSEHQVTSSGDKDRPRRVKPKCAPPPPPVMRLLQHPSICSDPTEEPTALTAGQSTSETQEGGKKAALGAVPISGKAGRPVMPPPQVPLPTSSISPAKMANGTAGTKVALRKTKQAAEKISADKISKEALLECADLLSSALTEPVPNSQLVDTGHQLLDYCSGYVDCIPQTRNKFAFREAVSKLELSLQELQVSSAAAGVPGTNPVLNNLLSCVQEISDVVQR
Sequence of Serine/threonine-protein kinase PAK 6 (Homo sapiens) (Q9NQU5 whole entry, looked up): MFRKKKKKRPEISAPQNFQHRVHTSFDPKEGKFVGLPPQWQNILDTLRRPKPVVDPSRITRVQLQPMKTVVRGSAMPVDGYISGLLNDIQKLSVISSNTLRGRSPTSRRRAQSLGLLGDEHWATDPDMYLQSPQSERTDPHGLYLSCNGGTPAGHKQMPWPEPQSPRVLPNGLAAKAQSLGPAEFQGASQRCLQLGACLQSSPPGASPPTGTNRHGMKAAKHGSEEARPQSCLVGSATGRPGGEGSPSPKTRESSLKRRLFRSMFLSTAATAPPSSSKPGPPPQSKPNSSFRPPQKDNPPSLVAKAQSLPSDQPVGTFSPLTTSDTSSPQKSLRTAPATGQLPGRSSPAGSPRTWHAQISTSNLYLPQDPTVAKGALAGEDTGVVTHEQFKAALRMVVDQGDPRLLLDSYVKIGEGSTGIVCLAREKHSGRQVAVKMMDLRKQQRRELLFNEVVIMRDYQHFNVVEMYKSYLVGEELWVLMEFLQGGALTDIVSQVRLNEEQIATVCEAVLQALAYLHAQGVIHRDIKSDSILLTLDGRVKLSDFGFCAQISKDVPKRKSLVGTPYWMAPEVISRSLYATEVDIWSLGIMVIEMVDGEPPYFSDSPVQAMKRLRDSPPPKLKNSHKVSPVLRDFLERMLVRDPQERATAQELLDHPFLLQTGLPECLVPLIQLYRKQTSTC
Sequence of ALK tyrosine kinase receptor (Homo sapiens) (Q9UM73 19-1620 limits assumed): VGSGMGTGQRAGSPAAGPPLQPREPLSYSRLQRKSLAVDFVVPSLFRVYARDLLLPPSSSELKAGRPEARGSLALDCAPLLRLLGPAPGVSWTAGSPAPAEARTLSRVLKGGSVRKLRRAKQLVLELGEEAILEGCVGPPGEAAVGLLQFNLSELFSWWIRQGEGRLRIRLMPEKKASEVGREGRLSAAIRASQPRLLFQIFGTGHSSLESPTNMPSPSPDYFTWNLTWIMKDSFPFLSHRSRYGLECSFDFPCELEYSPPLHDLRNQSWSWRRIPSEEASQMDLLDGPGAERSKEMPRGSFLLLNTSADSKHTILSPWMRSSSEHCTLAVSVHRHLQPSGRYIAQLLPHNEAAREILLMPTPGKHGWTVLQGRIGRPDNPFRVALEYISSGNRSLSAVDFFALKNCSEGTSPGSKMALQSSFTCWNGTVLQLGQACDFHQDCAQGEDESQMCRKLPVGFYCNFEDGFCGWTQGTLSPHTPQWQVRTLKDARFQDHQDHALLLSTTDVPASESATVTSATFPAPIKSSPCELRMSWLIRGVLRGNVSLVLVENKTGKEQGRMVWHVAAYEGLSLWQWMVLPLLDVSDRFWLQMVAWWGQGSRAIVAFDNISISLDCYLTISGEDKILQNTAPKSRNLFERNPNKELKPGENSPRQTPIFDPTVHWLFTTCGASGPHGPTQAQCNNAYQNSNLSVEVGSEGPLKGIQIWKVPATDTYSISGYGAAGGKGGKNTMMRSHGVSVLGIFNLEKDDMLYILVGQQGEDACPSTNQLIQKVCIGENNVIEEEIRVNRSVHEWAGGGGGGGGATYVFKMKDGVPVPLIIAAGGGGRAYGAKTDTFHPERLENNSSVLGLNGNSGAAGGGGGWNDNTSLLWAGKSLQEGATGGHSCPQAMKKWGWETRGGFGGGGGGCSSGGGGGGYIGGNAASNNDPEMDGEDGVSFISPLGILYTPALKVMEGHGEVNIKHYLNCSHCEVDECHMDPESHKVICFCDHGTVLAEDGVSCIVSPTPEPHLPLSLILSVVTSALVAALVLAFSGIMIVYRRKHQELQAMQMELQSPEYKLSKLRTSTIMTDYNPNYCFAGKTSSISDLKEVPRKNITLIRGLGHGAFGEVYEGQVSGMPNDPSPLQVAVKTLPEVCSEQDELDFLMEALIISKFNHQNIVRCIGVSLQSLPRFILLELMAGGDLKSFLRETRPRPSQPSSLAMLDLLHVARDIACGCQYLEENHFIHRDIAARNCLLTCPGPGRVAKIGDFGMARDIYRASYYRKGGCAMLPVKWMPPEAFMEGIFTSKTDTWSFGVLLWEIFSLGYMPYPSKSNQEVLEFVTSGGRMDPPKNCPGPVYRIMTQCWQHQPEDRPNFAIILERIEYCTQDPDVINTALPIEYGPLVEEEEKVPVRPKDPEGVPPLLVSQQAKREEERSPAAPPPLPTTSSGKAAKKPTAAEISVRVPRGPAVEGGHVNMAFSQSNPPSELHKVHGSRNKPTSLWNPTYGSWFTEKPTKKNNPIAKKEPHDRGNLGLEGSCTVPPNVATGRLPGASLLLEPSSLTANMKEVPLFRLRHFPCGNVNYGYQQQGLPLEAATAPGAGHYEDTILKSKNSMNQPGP

SMILES	inhibition [1] [%]	inhibition [2] [%]	inhibition [3] [%]	inhibition [4] [%]	inhibition [5] [%]	inhibition [6] [%]	inhibition [7] [%]	inhibition [8] [%]	inhibition [9] [%]	inhibition [10] [%]	inhibition [11] [%]	inhibition [12] [%]	inhibition [13] [%]	inhibition [14] [%]	inhibition [15] [%]	inhibition [16] [%]	inhibition [17] [%]	inhibition [18] [%]	inhibition [19] [%]	inhibition [20] [%]
COc1cccc(-n2ncc3c(N/N=C/c4ccc(F)cc4)ncnc32)c1	5.5	44.1	79.3	51.2	84.5	51.7	85.4	63.6	88.8	12.8	38.8	58.5	86.1	21.1	75.8	2.82	3.76	9.51	57.9	-4.72
Nc1nc(-c2cccc(Cl)c2)c(-c2ccc3ncccc3n2)s1	-0.98	3.98	11.2	7.52	19.9	3.37	20.2	6.97	16.9	3.18	7.84	5.66	15.3	3.63	15.7	5.48	7.43	3.3	7.05	-6.08
c1ccc(COc2ccc(Nc3ncnc4ccc(-c5ccco5)cc34)cc2)cc1	1.25	-0.69	0.29	0.16	0.64	0.39	2.41	0.54	0.07	1.64	1.49	0.09	0.37	2.97	1	1.38	2.45	2.41	4.34	0.76
CCn1c(-c2nonc2N)nc2c(C#CC(C)(C)O)nc(OC[C@H](N)c3ccccc3)cc21	77.3	-1.28	-0.66	1.67	2.25	0.72	1.98	1.23	1.98	0.64	7.77	0.1	2.5	2.86	2.9	5.79	9.07	2.63	3.84	-1.29
Cc1cccc(Nc2ncc(-c3ccccc3)o2)c1	4.48	-0.07	8.14	5.02	19.4	2.38	21.6	2.49	13.4	2.39	5.99	3.68	19.5	4.34	14.2	3.9	4.76	3.13	18	-1.8
CCCN(CCS(C)(=O)=O)Cc1ccc(-c2ccc3ncnc(Nc4ccc(OCc5cccc(F)c5)c(Cl)c4)c3c2)o1	0.49	2.99	2.9	3.87	1.99	3.22	3.73	3.51	3.02	1.81	2.18	3.73	3.01	6.06	6.41	1.67	4.89	7.3	5.25	-1.63
Fc1ccc(-c2cc(-c3c[nH]nc3-c3ccccn3)ccn2)cc1	-4.06	3.42	14.4	7.22	29.8	4.15	28.3	5.44	16	3.13	5.68	5.63	17.4	4.06	30.4	4.07	5.67	2.48	7.82	-7.67
CCOc1ccc2c(-c3ccnc(Nc4cccc(C(F)(F)F)c4)n3)cnn2n1	-3.51	2.13	4.02	2.46	4.74	0.25	1.69	2.99	3.05	-0.14	2.2	2.21	3.23	3.73	7.89	2.18	3.1	2.04	8.28	-3.01
FC(F)(F)c1cccc(-c2nn3ncccc3c2-c2ccnc(Nc3ccc4c(c3)OCCO4)n2)c1	-1.75	3.04	9.11	6.97	36.6	10.1	50	9.57	45.2	10.1	32.5	5.94	30.6	3.95	30.4	2.44	3.89	4.21	32.1	-5.2
Cc1ccc(O)cc1Nc1ccnc2cc(-c3ccccn3)ccc12	4.08	93.5	96.2	94.7	97.2	93.6	97.9	94	98	10.1	50.7	95.5	98.2	84.3	89.4	5.32	34.1	74.3	95.7	-5.44
CNC(=O)c1cc(-c2ccc(F)cc2)cc(-c2ccc(S(=O)(=O)N3CCCC3)cc2)c1N	-8.22	2.54	2.4	3.29	3.32	0.22	0.79	1.67	1.16	2.5	2.16	3.15	4.16	3.12	5.19	1.91	2.88	2.17	3.71	-5.35
N#Cc1c(NC(=O)CN2CCOCC2)sc2c1CCCC2	-4.27	3.47	4.25	2.48	5.61	1.25	4.91	1.82	4.61	2.58	5.24	5.91	7.6	6.98	7.71	3.56	8.62	5.84	5.84	-5.02
Fc1ccc(-c2nn3ccccc3c2-c2ccncc2)cc1	-2	1.77	2.14	1.59	4.98	-1.48	8.75	0.48	6.96	0.16	4.09	1.97	4.11	1.42	9.29	0.44	1.88	3.94	7.98	-2.22
CN1CCC(n2cnc(-c3ccc(F)cc3)c2-c2ccnc(N)n2)CC1	-6	3.04	7	2.82	11.9	-0.15	7.75	2.65	6.83	1.94	5.74	1.88	8.15	2.31	8.97	1.26	4.21	2.89	7.64	-3.77
